Sampled rows, rich in hits. Any-hit rate of the full collection: about 7.9%.
HCV inhibitor: qHTS Assay for Inhibitors of Hepatitis C Virus (HCV); Huh7.5.1 HCVcc-Cre infection, luciferase reporter, 44 h; Potency, µM (series often up to 41.8 µM), for the others: at the highest dose activity change, negative = inhibition, actives largely listed as inhibitors; 340,000 tested, 3.4% active; note: potency is the fitted concentration of half-maximal effect; % is set by controls: 0 for no effect and ±100 for the full control effect
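Cells seeded at 1,000/well and cultured 4 h, then compounds added followed by HCVcc-Cre virus (~0.5 moi). After 44 h further culture, luciferase substrate was added, plates held 15 min at room temperature, and luminescence read for 15 sec.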
FMDV antiviral: High Throughput Screening for Foot and Mouth Disease Virus Antivirals. FMDV antiviral cell-based qHTS. Potency, µM (top dose mostly 57.9 µM), for the others: at the top dose activity change, negative = inhibition, actives largely listed as inhibitors. 410,000 tested, 1.2% active. AID 1159524, 2015; calls by dose curve; tested in HEK293T cells; note: read-out not given here; potency is the fitted concentration of half-maximal effect; % is set by controls: 0 for no effect and ±100 for the full control effect; nearly all actives have a fitted effect of over 45% in size
HCMV inh: qHTS Assay for inhibitors of the human cytomegalovirus (HCMV); HFF cells, HCMV-luciferase reporter, 72 h; stronger effect = lower value; activity change, negative = inhibition, % at 57.5 µM; 410,000 tested, 4.5% active; in the data active = activity change below about -60%; inconclusive = no clear call, values can overlap the other calls; inactive = above about -39%; note: % is set by controls: 0 for no effect and ±100 for the full control effect
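Two-dose cell screen: HFF monolayers treated with compounds and infected with luciferase-expressing HCMV at 1 PFU/cell, 72 h at 37C, then lysed for luciferase measurement.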
MARV entry inh: qHTS for inhibitors of binding or entry into cells for Marburg Virus. Marburg virus pseudotyped entry inhibition, cell reporter. Potency, µM (top dose mostly 37.8 µM), for inactives: at the top dose activity change, negative = inhibition, hits mostly inhibitors. 300,000 tested, 1.8% active. AID 540276, 2011; calls by dose curve; tested in HEK293 cells; note: potency is the fitted concentration of half-maximal effect; % is set by controls: 0 for no effect and ±100 for the full control effect
Lassa entry inh: qHTS for Inhibitors of binding or entry into cells for Lassa Virus. Lassa virus pseudotype entry inhibition, cell reporter. AID 540256, 2011. Potency, µM (titrated, usually from 37.9 µM), without a hit: at the top dose activity change, negative = inhibition, most hits filed as inhibitors. 300,000 tested, 1.2% active; calls by dose curve; tested in HEK293 cells; note: potency is the fitted concentration of half-maximal effect; % is set by controls: 0 for no effect and ±100 for the full control effect; nearly all actives have a fitted effect of over 50% in size
HCV confirm: qHTS Assay for Inhibitors of Hepatitis C Virus (HCV): Confirmation Assay for Cherry-picked Compounds | shares compounds with HCV inhibitor | HCVcc-Cre infectious virus cell assay, luciferase, inhibition | Potency, µM (doses to about 41.8 µM), for the others: top-dose activity, negative = inhibition, usual class: inhibitors | 640 tested, 78% active; note: potency is the fitted concentration of half-maximal effect; nearly all actives have a fitted effect of over 80% in size
HCV cytotox: qHTS Assay for Inhibitors of Hepatitis C Virus (HCV): Cytotoxicity Counterscreen for Cherry-picked Compounds; shares compounds with HCV inhibitor; HCV host cell line cytotoxicity counterscreen; Potency, µM (doses to about 41.8 µM), for inactives: at the top dose activity change, negative = cytotoxicity, actives largely listed as inhibitors; 640 tested, 22% active; AID 720576, 2013;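 note: potency is the fitted concentration of half-maximal effect; 44 h compound exposure; % is set by controls: 0 for no effect and ±100 for the full control effect; nearly all actives have a fitted effect of over 55% in size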
Starred values were filed as active, the others as inactive; [ ] = dose if it differs, or a comment. Unless noted, calls come from the whole dose curve; as a rule, active = well fitted curve in the direction sought with a large enough effect; inconclusive = small, poorly fitted or top-dose-only effect, or another doubt; inactive = no such curve, though single readings can be large; an effect the other way counts as inactive or inconclusive.

Results for O=C(Nc1ccc(S(=O)(=O)N2CCCC2)cc1)c1ccc(CN2CCc3ccccc3C2)cc1 ?
HCV inhibitor: 7.08µM*; FMDV antiviral: inconclusive; MARV entry inh: inconclusive; Lassa entry inh: inconclusive; HCV confirm: 0.628µM*; HCV cytotox: 0.995µM*

How did Cc1ccc(C(=O)NCCC2=CCCCC2)cc1S(=O)(=O)N1CCOCC1 do in these assays?
HCV inhibitor: -26.7%; FMDV antiviral: 17.6%; HCMV inh: -17.7; MARV entry inh: inconclusive; Lassa entry inh: -3.7%[46.1 µM]

How did COc1cc(OC)cc(-c2c(-c3ccc(F)cc3)c3cc(-c4ccc5[nH]ccc5c4)ccc3n2C)c1 do in these assays?
HCV inhibitor: 3.16µM*; FMDV antiviral: 52.3%; HCMV inh: -29.2; HCV confirm: 7.91µM*; HCV cytotox: inconclusive

What do the screens show for `O=C(C[C@@H]1C/C=C\C[C@@H](NC(=O)OCC2c3ccccc3-c3ccccc32)C(=O)OCCNC1=O)N[C@@H](CO)Cc1ccccc1`?
HCV inhibitor: 1.78µM*; FMDV antiviral: -17.3%; HCMV inh: -7.7; HCV confirm: inconclusive; HCV cytotox: -13.0%

What do the screens show for `CC1(C)SC(=S)N(/N=C/c2cccnc2)C1N(O)C(=O)NC1CCCCC1` (stereo unspecified)?
HCV inhibitor: 7.94µM*; FMDV antiviral: 67.3%; HCMV inh: 0.7; MARV entry inh: -15.2%; Lassa entry inh: -0.2%; HCV confirm: 11.2µM*; HCV cytotox: -13.9%

Results for CCOC(=O)N1CCc2c(sc3c2c(=O)n(-c2ccc(CC)cc2)c(=O)n3CC(=O)NCC2CCCO2)C1 (stereo unspecified) ?
HCV inhibitor: 23.3%; FMDV antiviral: -17.8%

What do the screens show for `Cc1cnc(SCC2CCCO2)nc1C1CCCN(Cc2cc3c(cc2Cl)OCO3)C1` (stereo unspecified)?
FMDV antiviral: -14.4%

Results for Cc1ccccc1-c1noc(CCC(=O)Nc2cccc(C)c2C)n1 ?
FMDV antiviral: -13.6%; HCMV inh: -3.0; MARV entry inh: -5.1%[46.1 µM]; Lassa entry inh: 10.7%[46.1 µM]

Results for C[C@@H](CSc1ccc(Br)cc1)CN1CC[C@H](NC(=O)OCc2ccccc2)CCC1=O ?
HCV inhibitor: 4.47µM*; FMDV antiviral: 25.1µM*; HCMV inh: -25.0; HCV confirm: 14.1µM*; HCV cytotox: -62.7%

Results for COc1cc(NC(C)CCCN)c2ncccc2c1Oc1ccccc1 (stereo unspecified) ?
HCV inhibitor: 7.94µM*; FMDV antiviral: -20.5%; HCMV inh: 10.7; MARV entry inh: inconclusive; Lassa entry inh: 10.9%; HCV confirm: 19.9µM*; HCV cytotox: -18.0%

What do the screens show for `CCN(CC)CCCNC(=O)c1cc(-c2ccc(Cl)cc2)on1`?
HCV inhibitor: 8.91µM*; FMDV antiviral: 16.1%; HCMV inh: 15.1; MARV entry inh: inconclusive; Lassa entry inh: 0.4%; HCV confirm: 22.3µM*; HCV cytotox: 6.3%

How did O=C(OCC12CC3CC(CC(C3)C1)C2)c1ccc(NCc2cc(O)ccc2O)cc1 do in these assays?
HCV inhibitor: 1.58µM*; FMDV antiviral: 17.8µM*; HCMV inh: -77.2*; MARV entry inh: inconclusive; Lassa entry inh: 4.47µM*; HCV confirm: 3.96µM*; HCV cytotox: 9.95µM*

Results for COc1ccc(Nc2ccc3c(c2)=NC2(CCCCC2)[N+]=3[O-])cc1 ?
HCV inhibitor: 5.01µM*; FMDV antiviral: inconclusive; HCMV inh: -98.0*; MARV entry inh: inconclusive; Lassa entry inh: inconclusive; HCV confirm: 17.7µM*; HCV cytotox: 15.8µM*

Results for COc1ccc(NC(=O)c2c(NCc3sccc3C)sc3c2CCCCC3)c(OC)c1 ?
FMDV antiviral: 43.8%; HCMV inh: -7.4; Lassa entry inh: -26.9%[46.1 µM]

Results for CN1CCC(=C2c3ccccc3CCc3sccc32)CC1 ?
HCV inhibitor: inconclusive; FMDV antiviral: inconclusive; HCV confirm: 3.15µM*; HCV cytotox: -22.9%

How did COc1cc(OC)c(/C=N/NC(=O)c2ccc(NC(C)=O)cc2)cc1Br do in these assays?
HCV inhibitor: -5.6%; FMDV antiviral: 5.0%; HCMV inh: -21.9; MARV entry inh: inconclusive; Lassa entry inh: 10.8%

What do the screens show for `COc1ccc(N=Nc2c(C)[nH]c3ccccc23)cc1`?
HCV inhibitor: 7.08µM*; FMDV antiviral: 48.6%; HCMV inh: 14.0; MARV entry inh: inconclusive; Lassa entry inh: 16.1%[46.1 µM]; HCV confirm: 19.9µM*; HCV cytotox: -6.2%

How did CC(=O)NNC(=O)CCn1c2c(c3ccccc31)CCCC2 do in these assays?
HCV inhibitor: -25.4%; FMDV antiviral: -20.9%; HCMV inh: 1.9; MARV entry inh: -12.9%[46.1 µM]; Lassa entry inh: -16.0%

How did Cc1c(C(=O)NCC2COc3ccccc3O2)oc2ccc(S(=O)(=O)N3CCOCC3)cc12 (stereo unspecified) do in these assays?
HCV inhibitor: 5.62µM*; FMDV antiviral: inconclusive; HCMV inh: -21.2; MARV entry inh: inconclusive; Lassa entry inh: inconclusive; HCV confirm: 17.7µM*; HCV cytotox: -1.2%

How did Cc1nn(Cc2c(F)c(F)c(F)c(F)c2F)c(C)c1NC(=O)c1ccc(COc2ccc(F)cc2)o1 do in these assays?
HCV inhibitor: 2µM*; FMDV antiviral: inconclusive; HCMV inh: inconclusive; MARV entry inh: 3.66µM*; Lassa entry inh: -21.9%; HCV confirm: 14.1µM*; HCV cytotox: -23.2%

Results for O=c1[nH]c(=O)n(Cc2ccco2)c2c1C(C(F)(F)F)(C(F)(F)F)N=C(CCC1CCCCC1)N2 ?
HCV inhibitor: 15.1%; FMDV antiviral: -16.5%; HCMV inh: inconclusive; MARV entry inh: 4.2%; Lassa entry inh: -2.4%

What do the screens show for `CCc1ccc2nc(NC(=O)C3CSC4(C)CCC(=O)N34)sc2c1` (stereo unspecified)?
HCV inhibitor: inconclusive; FMDV antiviral: 12.8%; HCMV inh: 27.6; MARV entry inh: inconclusive; Lassa entry inh: inconclusive

How did CCOC(=O)C1(Cc2ccccc2C)CCCN(C(=O)c2ccc(CSC)o2)C1 (stereo unspecified) do in these assays?
HCV inhibitor: 1.8%; FMDV antiviral: -19.4%; HCMV inh: 3.4; MARV entry inh: inconclusive; Lassa entry inh: inconclusive

Results for O=C(Nc1nc2cc3c(cc2s1)OCCO3)c1ccc([N+](=O)[O-])o1 ?
HCV inhibitor: -3.8%; FMDV antiviral: -22.7%; HCMV inh: -4.3; MARV entry inh: 14.3%[46.1 µM]; Lassa entry inh: inconclusive

Screening data as filed in PubChem.
